For some assays here: Results with a measured potency or affinity are listed apart. The list shows a part of the results. Calls of active or inactive are those of the source.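 How the source made its calls, unless noted: active means signal rise over 3 SD above mean of control wells given weak agonist, in both repeats and first screen; inactive means the rest.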
How the values were obtained:
[1] = thallium flux activation in parental CHO cells, counter-screen for KCNQ1 potentiator project (AID 493006;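 active means duplicate-averaged activation above buffer control mean plus 5 SD of those controls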;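 on activation: fluorescence ratio of max minus min over baseline after K+ and Tl+ depolarization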); conditions: parental CHO-K1 cells, FluxOR thallium flux, at 10 µM; active compounds read high
[2] = biological target: Potassium voltage-gated channel subfamily KQT member 1 (Homo sapiens) (UniProt P51787); assay: KCNQ1 potassium channel potentiators, confirmation, FluxOR thallium flux, CHO cells, duplicates (AID 493007;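 active means potentiation averaged over duplicate wells exceeding buffer-only control mean by more than 3 SD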;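 on outcome: cells depolarized by a potassium plus thallium sulfate stimulus after compound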;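 on potentiation: 0% = buffer-only wells and 100% = R-L3 activator control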); conditions: KCNQ1 cell line, FluxOR thallium flux fluorescence, at 10 µM; active compounds read high, % of reference activator effect, buffer zero
Sequence of Potassium voltage-gated channel subfamily KQT member 1 (Homo sapiens) (P51787 whole entry, looked up): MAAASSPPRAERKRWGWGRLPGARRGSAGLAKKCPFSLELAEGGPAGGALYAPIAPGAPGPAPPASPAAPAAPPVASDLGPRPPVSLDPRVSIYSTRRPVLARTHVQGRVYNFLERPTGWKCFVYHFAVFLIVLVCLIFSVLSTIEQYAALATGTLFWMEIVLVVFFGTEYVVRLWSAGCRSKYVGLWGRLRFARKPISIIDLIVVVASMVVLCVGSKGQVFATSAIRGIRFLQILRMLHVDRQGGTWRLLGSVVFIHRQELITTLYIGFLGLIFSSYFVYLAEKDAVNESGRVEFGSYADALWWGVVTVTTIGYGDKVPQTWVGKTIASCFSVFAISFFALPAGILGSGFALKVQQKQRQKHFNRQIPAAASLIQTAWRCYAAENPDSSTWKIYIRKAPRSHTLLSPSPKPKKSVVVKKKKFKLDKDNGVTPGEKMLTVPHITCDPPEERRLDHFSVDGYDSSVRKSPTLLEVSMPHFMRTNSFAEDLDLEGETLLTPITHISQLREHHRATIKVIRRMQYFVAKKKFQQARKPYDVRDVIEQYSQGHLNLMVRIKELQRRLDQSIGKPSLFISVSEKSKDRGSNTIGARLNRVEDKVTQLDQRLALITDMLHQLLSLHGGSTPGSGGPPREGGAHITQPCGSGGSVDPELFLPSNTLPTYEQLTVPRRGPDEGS

[3] = biological target: Potassium voltage-gated channel subfamily KQT member 2 (Rattus norvegicus) (UniProt O88943); assay: rat KCNQ2 channel potentiation, selectivity assay for KCNQ1 potentiator project, KCNQ2-CHO-K1 cells (AID 493009;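 active means mean duplicate potentiation above the buffer control mean plus 5 SD of buffer wells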;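 further: assay conditions were tuned for KCNQ1 rather than KCNQ2 modulators; signal is max minus min fluorescence divided by baseline after thallium stimulus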); conditions: FluxOR thallium flux fluorescence, at 10 µM; active compounds read high, scaled: buffer 0, activator control 100
Sequence of Potassium voltage-gated channel subfamily KQT member 2 (Rattus norvegicus) (O88943 whole entry, looked up): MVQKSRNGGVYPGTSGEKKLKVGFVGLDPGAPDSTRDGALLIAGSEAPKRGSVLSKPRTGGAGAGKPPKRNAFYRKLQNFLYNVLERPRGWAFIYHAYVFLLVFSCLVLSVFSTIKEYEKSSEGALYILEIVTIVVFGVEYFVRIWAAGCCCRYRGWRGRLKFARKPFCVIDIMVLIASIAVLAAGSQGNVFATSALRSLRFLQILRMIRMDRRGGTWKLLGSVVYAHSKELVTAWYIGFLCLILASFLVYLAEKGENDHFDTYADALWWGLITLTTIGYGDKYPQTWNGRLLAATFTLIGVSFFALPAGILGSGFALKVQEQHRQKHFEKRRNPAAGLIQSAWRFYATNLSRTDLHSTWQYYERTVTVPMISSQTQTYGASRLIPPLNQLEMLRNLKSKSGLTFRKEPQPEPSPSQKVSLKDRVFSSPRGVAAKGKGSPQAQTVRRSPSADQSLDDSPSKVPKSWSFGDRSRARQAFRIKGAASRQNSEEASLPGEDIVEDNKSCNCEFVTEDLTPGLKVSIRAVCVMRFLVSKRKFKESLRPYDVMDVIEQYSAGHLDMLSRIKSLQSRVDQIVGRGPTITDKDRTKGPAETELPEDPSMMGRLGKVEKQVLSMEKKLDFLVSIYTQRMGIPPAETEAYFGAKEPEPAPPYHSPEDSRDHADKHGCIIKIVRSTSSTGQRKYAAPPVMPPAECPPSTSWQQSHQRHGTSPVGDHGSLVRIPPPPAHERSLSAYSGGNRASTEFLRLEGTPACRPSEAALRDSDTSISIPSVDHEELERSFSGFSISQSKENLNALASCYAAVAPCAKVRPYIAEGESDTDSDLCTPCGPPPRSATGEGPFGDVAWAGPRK

[4] = biological target: Potassium voltage-gated channel subfamily KQT member 1 (Homo sapiens) (UniProt P51787); assay: KCNQ1 channel current potentiators, confirmation, orthogonal assay for KCNQ1 potentiator project, IonWorks patch clamp, KCNQ1-CHO cells (AID 493184;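 active means current rise at least 3 SD above the untreated control mean in each of two repeat wells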); conditions: automated patch clamp current, at 10 µM
[5] = test system: TRPC4 beta (transient receptor potential cation channel C4), mouse; assay: activators of mouse TRPC4 channel, confirmation, cell-based, Fluo4 calcium, HEK293 TRPC4beta/mu-opioid, duplicates, 10 µM (AID 2426;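 active means fluorescence ratio normalized to control raised more than 50% in primary screen plus both repeat runs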;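 on activation: percent rise of integrated ratio over buffer wells lacking compound which define 0%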); conditions: Fluo4 calcium fluorescence, at 10 µM; active compounds read high
[6] = test system: transient receptor potential cation channel C4 beta (TRPC4), mouse; assay: activators of mouse TRPC4 channel, confirmation, cell-based, second round, Fluo4, HEK293 TRPC4beta/mu-opioid, 1 µM (AID 2461;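 active means primary screen active and over 50% activation in each of two duplicate runs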;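 on activation: 0% = wells without test compound as baseline of integrated fluorescence ratio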); conditions: Fluo4 calcium fluorescence, at 1 µM; active compounds read high
[7] = test system: TRPC4 (transient receptor potential cation channel C4 beta), mouse; assay: positive allosteric modulators of mouse TRPC4, confirmation, cell-based, second round, Fluo-4, HEK293 TRPC4beta/mu-opioid, 1 µM (AID 2554;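 active means primary screen hit whose fluorescence ratio, in both repeats, exceeds the weak agonist control mean by 3 SD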); conditions: DAMGO EC20, Fluo-4 calcium flux, at 1 µM; active compounds read high
[8] = test system: TRPC4 beta (transient receptor potential cation channel C4), mouse; assay: positive allosteric modulators of mouse TRPC4, confirmation, cell-based, Fluo-4, HEK293 TRPC4beta/mu-opioid (AID 2555;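 active means primary screen hit whose calcium fluorescence ratio, in both repeats, exceeds the weak agonist control mean by 3 SD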); conditions: DAMGO EC20, Fluo-4 calcium flux, at 10 µM; active compounds read high
[9] = biological target: Short transient receptor potential channel 4 (Mus musculus) (UniProt Q9QUQ5); assay: inhibitors of mouse TRPC4 channel, confirmation, cell-based, Fluo4, HEK293 TRPC4beta/mu-opioid (AID 2636;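 active means calcium signal cut by more than 3 SD below the full-agonist control yet still positive, in both repeats and the earlier primary screen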); conditions: DAMGO, Fluo4 calcium flux, at 10 µM; active compounds read high
Sequence of Short transient receptor potential channel 4 (Mus musculus) (Q9QUQ5 whole entry, looked up): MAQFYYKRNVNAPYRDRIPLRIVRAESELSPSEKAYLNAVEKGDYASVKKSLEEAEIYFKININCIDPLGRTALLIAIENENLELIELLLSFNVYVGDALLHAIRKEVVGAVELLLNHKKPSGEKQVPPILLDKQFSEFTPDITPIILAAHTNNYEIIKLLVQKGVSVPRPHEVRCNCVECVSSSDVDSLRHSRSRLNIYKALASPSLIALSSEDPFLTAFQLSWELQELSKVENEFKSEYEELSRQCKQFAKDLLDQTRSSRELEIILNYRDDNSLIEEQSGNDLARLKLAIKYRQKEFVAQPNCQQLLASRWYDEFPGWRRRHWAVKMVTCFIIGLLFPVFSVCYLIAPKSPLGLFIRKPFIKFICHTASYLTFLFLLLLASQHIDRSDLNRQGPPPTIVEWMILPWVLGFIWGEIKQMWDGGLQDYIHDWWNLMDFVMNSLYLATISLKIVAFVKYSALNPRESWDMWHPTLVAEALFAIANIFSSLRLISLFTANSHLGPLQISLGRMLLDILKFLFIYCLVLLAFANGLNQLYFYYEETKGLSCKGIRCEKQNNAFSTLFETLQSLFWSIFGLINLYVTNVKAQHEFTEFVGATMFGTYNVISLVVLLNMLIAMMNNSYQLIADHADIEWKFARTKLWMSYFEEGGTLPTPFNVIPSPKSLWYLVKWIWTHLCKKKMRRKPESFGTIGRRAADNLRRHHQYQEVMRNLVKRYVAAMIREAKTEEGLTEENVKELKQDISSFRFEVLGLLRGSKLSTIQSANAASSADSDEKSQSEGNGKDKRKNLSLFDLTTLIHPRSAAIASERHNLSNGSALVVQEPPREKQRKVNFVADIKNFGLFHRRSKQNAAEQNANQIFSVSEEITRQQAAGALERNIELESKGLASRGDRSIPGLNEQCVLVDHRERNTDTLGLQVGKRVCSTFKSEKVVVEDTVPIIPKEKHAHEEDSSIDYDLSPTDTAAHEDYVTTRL

[10] = biological target: Short transient receptor potential channel 4 (Mus musculus) (UniProt Q9QUQ5); assay: inhibitors of mouse TRPC4 channel, confirmation, cell-based, second round, Fluo4, HEK293 TRPC4beta/mu-opioid, 1 µM (AID 2637;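 active means calcium signal ratio cut to more than 3 SD under the fully stimulated control mean yet still positive, in both repeats and the primary screen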); conditions: Fluo4 calcium flux, DAMGO, at 1 µM; active compounds read high
[11] = biological target: Short transient receptor potential channel 4 (Mus musculus) (UniProt Q9QUQ5); assay: TRPC4 positive allosteric modulators, dose response, cell-based, HEK293 TRPC4/mu-opioid, Fluo-4 calcium, EC20 DAMGO (AID 434941;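 active means earlier screen potentiator hit that boosts the TRPC4 ion channel at some dose, with a dose response; inactive means no potentiation, no dose response, or not a prior hit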;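 further: calcium entry triggered by an EC20 dose of DAMGO at the co-expressed mu-opioid receptor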); conditions: HEK293 TRPC4/mu-opioid cells, Fluo-4 calcium fluorescence; series mostly up to 20 µM
[12] = biological target: Short transient receptor potential channel 4 (Mus musculus) (UniProt Q9QUQ5); assay: mouse TRPC4 channel inhibitors, dose response, cell-based, HEK293 TRPC4/mu-opioid, Fluo-4 calcium (AID 434942;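 active means primary screen inhibitor hit that blocks the TRPC4 channel at some tested dose, yielding a dose curve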); conditions: HEK293 TRPC4/mu-opioid cells, DAMGO-evoked Fluo-4 calcium ratio; series mostly up to 20 µM
[13] = biological target: Short transient receptor potential channel 6 (Mus musculus) (UniProt Q61143); assay: inhibition of mouse TRPC6 channel, confirmation, selectivity assay for TRPC4 inhibitor project, cell-based, HEK293, membrane potential dye, duplicate (AID 434948;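 active means active in primary screen and both duplicates, each dropping signal beyond three positive-control SD with fluorescence still positive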); conditions: HEK293 TRPC6, membrane potential dye fluorescence, at 10 µM; inhibition: active compounds read high, stimulated with maximal-effect acetylcholine unless noted; outcome: stimulated with maximal-effect acetylcholine unless noted
Sequence of Short transient receptor potential channel 6 (Mus musculus) (Q61143 whole entry, looked up): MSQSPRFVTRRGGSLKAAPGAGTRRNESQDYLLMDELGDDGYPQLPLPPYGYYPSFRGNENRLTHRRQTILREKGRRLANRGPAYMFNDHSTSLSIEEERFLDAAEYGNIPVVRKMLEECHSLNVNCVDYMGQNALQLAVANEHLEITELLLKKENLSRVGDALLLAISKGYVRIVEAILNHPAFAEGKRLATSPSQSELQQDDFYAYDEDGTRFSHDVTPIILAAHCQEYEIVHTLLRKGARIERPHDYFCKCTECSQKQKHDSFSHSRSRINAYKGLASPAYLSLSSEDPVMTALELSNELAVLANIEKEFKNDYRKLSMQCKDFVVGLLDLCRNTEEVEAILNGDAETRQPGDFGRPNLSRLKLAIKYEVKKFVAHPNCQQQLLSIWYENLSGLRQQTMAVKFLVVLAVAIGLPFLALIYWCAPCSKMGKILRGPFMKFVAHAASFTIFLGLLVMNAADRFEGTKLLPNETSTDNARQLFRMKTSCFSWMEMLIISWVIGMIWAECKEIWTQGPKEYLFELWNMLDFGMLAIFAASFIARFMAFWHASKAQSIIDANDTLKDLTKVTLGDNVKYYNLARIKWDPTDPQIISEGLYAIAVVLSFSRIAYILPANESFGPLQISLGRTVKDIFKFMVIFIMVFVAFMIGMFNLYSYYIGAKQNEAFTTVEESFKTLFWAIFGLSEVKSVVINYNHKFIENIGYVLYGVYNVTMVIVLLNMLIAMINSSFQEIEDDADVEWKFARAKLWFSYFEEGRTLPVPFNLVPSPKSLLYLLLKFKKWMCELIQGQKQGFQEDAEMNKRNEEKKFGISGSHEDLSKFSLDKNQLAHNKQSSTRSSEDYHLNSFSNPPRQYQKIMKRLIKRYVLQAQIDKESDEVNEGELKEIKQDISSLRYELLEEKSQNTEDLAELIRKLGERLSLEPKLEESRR

[14] = biological target: Short transient receptor potential channel 6 (Mus musculus) (UniProt Q61143); assay: activation of mouse TRPC6 channel, confirmation, selectivity assay for TRPC4 activator project, cell-based, HEK293, membrane potential dye, duplicate (AID 434950;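 active means membrane potential signal rise above negative control mean plus 3 SD in both duplicates, also active in the earlier TRPC4 screen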;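 on activation: 0% = buffer only wells and 100% = acetylcholine maximal-effect wells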); conditions: HEK293 TRPC6, membrane potential fluorescence, at 10 µM; active compounds read high
[15] = biological target: Short transient receptor potential channel 6 (Mus musculus) (UniProt Q61143); assay: TRPC6 potentiation by TRPC4 potentiator hits, confirmation, selectivity assay for TRPC4 potentiator project, HEK293 cells, membrane potential dye, duplicate (AID 434952;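 active means compound raising the membrane signal above positive-control mean plus 3 SD in both repeats, and a primary screen hit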); conditions: HEK293 TRPC6, membrane potential dye fluorescence, at 10 µM; maximal acetylcholine added after compound unless noted
[16] = biological target: Short transient receptor potential channel 4 (Mus musculus) (UniProt Q9QUQ5); assay: calcium flux activators in TRPC4/5HT1a cells, counter-screen for TRPC4 activator project, cell-based, second counter screen, HEK293 TRPC4/5HT1a, Fluo-4 (AID 434977;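 active means calcium signal rise above buffer-control mean plus 5 SD in both duplicates, and also a hit in the primary screen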;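 on activation: plate controls were assay buffer for no effect and maximal serotonin response for full effect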); conditions: Fluo-4 calcium flux, at 10 µM; active compounds read high
[17] = calcium flux inhibitors in TRPC4/5HT1a cells, confirmation, counter-screen for TRPC4 inhibitor project, cell-based, second counter screen, HEK293 TRPC4/5HT1a, Fluo-4 (AID 434978;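 active means primary screen active whose calcium signal fell more than 3 SD beyond the full-serotonin control mean in both duplicate plates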;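 further: serotonin given first at submaximal then at maximal dose after compound preincubation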); conditions: Fluo-4 calcium flux, at 10 µM; inhibition: active compounds read high, serotonin added to trigger calcium flux unless noted; outcome: serotonin added to trigger calcium flux unless noted
[18] = test system: TRPC4 (mouse), co-expressed with 5HT1a in HEK293; assay: calcium flux potentiators in TRPC4/5HT1a cells, confirmation, counter-screen for TRPC4 potentiator project, cell-based, second counter screen, HEK293 TRPC4/5HT1a, Fluo-4 (AID 434979); conditions: Fluo-4 calcium flux, at 10 µM; outcome: serotonin added at its EC20 dose unless noted; potentiation: active compounds read high, serotonin added at its EC20 dose unless noted
[19] = calcium flux activation in mu-opioid HEK293 cells, confirmation, counter-screen for TRPC4 activator project, cell-based, HEK293 mu-opioid receptor line (AID 449723;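 active means hit in primary screen, with calcium signal over 5 SD above buffer well mean in both duplicates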;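 further: counter screen cells carry the mu-opioid receptor alone and lack TRPC4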); conditions: Fluo-4 calcium fluorescence, at 10 µM; active compounds read high
[20] = calcium flux enhancement in mu-opioid HEK293 cells, confirmation, counter-screen for TRPC4 allosteric potentiator project, cell-based, HEK293 mu-opioid receptor line (AID 449724;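 active means calcium signal rise more than 3 SD above the low-dose agonist control mean, in both duplicate plates and the primary screen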); conditions: Fluo-4 calcium flux, at 10 µM; compound added before EC20 DAMGO stimulus unless noted
[21] = biological target: Short transient receptor potential channel 4 (Mus musculus) (UniProt Q9QUQ5); assay: mouse TRPC4 membrane potential modulation by TRPC6 hits, confirmation, selectivity assay for TRPC6 inhibitor project, cell-based, second specificity screen, HEK293 TRPC4/mu-opioid (AID 2776;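 active means compounds whose fluorescence signal differed from control wells by over 3 SD, either direction, in both duplicate plates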); conditions: HEK293 TRPC4/MOR, membrane potential dye fluorescence; at 10 µM; active compounds read high; channel activated by saturating DAMGO dose
[22] = test system: transient receptor potential cation channel C4 (TRPC4), mouse; assay: mouse TRPC4 modulation by TRPC6 hits, confirmation, selectivity assay for TRPC6 inhibitor project, cell-based, HEK293 TRPC4/mu-opioid, membrane potential dye (AID 2777;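 active means rise or fall in signal beyond 3 SD of buffer-only wells in both replicate plates, either sign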;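 further: integrated kinetic ratio of fluorescence range over baseline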); conditions: membrane potential fluorescence, at 10 µM
[23] = nonspecific membrane potential effects, parental HEK293, confirmation, counter-screen for TRPC6 inhibitor project, cell-based, second counter screen (AID 2779;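 active means membrane potential signal moving either way by over 3 SD of the maximum-effect control, in both duplicate plates, meaning non-specific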); conditions: parental HEK293 membrane potential dye fluorescence; at 10 µM; maximal acetylcholine challenge after compound addition
[24] = membrane potential modulation in parental HEK293, confirmation, counter-screen for TRPC6 inhibitor project, cell-based (AID 2780;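 active means membrane potential signal shifting up or down by more than 3 SD of buffer-only wells, on both duplicate plates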); conditions: parental HEK293 membrane potential dye fluorescence; at 10 µM
[25] = biological target: Short transient receptor potential channel 6 (Mus musculus) (UniProt Q61143); assay: mouse TRPC6 channel inhibitors, confirmation, HEK293 cells, membrane potential dye, duplicate (AID 488960;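 active means fluorescence ratio falls more than 5 SD below the full-stimulation control mean, in both duplicate runs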); conditions: ACh-evoked depolarization, at 10 µM; active compounds read high
[26] = biological target: Short transient receptor potential channel 6 (Mus musculus) (UniProt Q61143); assay: mouse TRPC6 channel activators, confirmation, HEK293 cells, membrane potential dye, duplicate (AID 488961;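 active means ratio signal rise beyond 5 SD above unstimulated control wells' mean, seen in both duplicate runs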); conditions: HEK293-TRPC6 membrane potential dye fluorescence, FDSS; at 10 µM

COc1cccc(CC(=O)N2CCN(Cc3cccc(Cl)c3)CC2)c1
inactive: outcome [1] | outcome [2] | outcome [3] | outcome [4]

O=C(CCCN1CCC2(CC1)C(=O)NCN2c1ccccc1)c1ccc(F)cc1
active: activation [5] 193% | activation [14] 39.5% | activation [16] 86.7% | activation [19] 48% | activation [1] 336% | potentiation [2] 55.5% | potentiation [3] 323%
inactive: outcome [6] | outcome [7] | outcome [8] | outcome [9] | outcome [10] | outcome [11] | outcome [12] | outcome [13] | outcome [15] | outcome [17] | outcome [18] | outcome [20] | outcome [4]

COc1ccc(C(CNC(=O)CCc2ccsc2)N(C)C)cc1 (centres undefined)
inactive: outcome [7] | outcome [8] | outcome [9] | outcome [10] | outcome [11] | outcome [12] | outcome [13] | outcome [15] | outcome [16] | outcome [17] | outcome [18] | outcome [19] | outcome [20]
active: activation [5] 67% | activation [6] 129% | activation [14] 45.5%

NC(N)=N/N=C/c1ccc(N(c2ccccc2)c2ccccc2)cc1
active: activation [5] 60% | activation [16] 48.2% | activation [19] 20.3%
inactive: outcome [6] | outcome [7] | outcome [8] | outcome [9] | outcome [10] | outcome [11] | outcome [12] | outcome [13] | outcome [14] | outcome [15] | outcome [17] | outcome [18] | outcome [20]

COc1cccc(-c2nc3ccc(N4CCN(C)CC4)cc3[nH]2)c1
active: inhibition [21] 74%
inactive: outcome [22] | outcome [23] | outcome [24] | outcome [25] | outcome [26]

O=C(c1ccc(-c2ccccc2)cc1)C1CCCN(Cc2ccn[nH]2)C1 (centres undefined)
inactive: outcome [1] | outcome [2] | outcome [3] | outcome [4]

Cc1ccc(C[n+]2c(-c3ccc(C)cc3)cc(-c3ccc(C)cc3)cc2-c2ccc(C)cc2)cc1
inactive: outcome [6] | outcome [7] | outcome [8] | outcome [9] | outcome [10] | outcome [11] | outcome [12] | outcome [13] | outcome [14] | outcome [15] | outcome [17] | outcome [18] | outcome [20] | outcome [4]
active: activation [5] 152% | activation [16] 48.5% | activation [19] 19.8% | activation [1] 142% | potentiation [2] 124% | potentiation [3] 185%

COc1ccc(CCNCc2ccc(SC)cc2)cc1
inactive: outcome [6] | outcome [7] | outcome [8] | outcome [9] | outcome [10] | outcome [11] | outcome [12] | outcome [13] inactive [setting not given] | outcome [15] inactive [setting not given] | outcome [17] inactive [setting not given] | outcome [18] inactive [setting not given] | outcome [19] | outcome [20] inactive [setting not given]
active: activation [5] 122% | activation [14] 65.5% | activation [16] 21.7%

CCOC(=O)C1(CCc2ccccc2)CCN(Cc2csc(C(C)=O)c2)CC1
active: activation [14] 57.5%
inactive: outcome [5] | outcome [6] | outcome [7] | outcome [8] | outcome [9] | outcome [10] | outcome [11] | outcome [12] | outcome [13] | outcome [15] | outcome [16] | outcome [17] | outcome [18] | outcome [19] | outcome [20]

CCC(=O)C(CCN1CCOCC1)(c1ccccc1)c1ccccc1
active: activation [5] 289% | activation [6] 164% | activation [14] 69% | activation [16] 5.98%
inactive: outcome [7] | outcome [8] | outcome [9] | outcome [10] | outcome [11] | outcome [12] | outcome [13] inactive [setting not given] | outcome [15] inactive [setting not given] | outcome [17] inactive [setting not given] | outcome [18] inactive [setting not given] | outcome [19] | outcome [20] inactive [setting not given]

— PubChem BioAssay
